Screen size: about 66,000 compounds; about 960 (1.5%) showed an effect of 50% or more. The sample holds strong results, similar compounds and a random draw of the others, so the mix is not that of the screen.
Tested on: Trypanosoma brucei
Test: Trypanosoma brucei 72 hour study
Format: functional, organism-based
Parameters: scale not given: in the data most compounds retested in dose-response had high values

Cl.Cn1nc(C2CCCN(Cc3cc(F)ccc3F)C2)c2nccnc21 (stereo unspecified)
Percent Effect (30.3 µM, […]): 20.63%

CN1[C@@H](C(=O)NCC2CC2)C[C@H]2CN(Cc3ccsc3)C[C@H]21.O=C(O)C(F)(F)F.O=C(O)C(F)(F)F
Percent Effect (30.3 µM, […]): -48.96%

Cn1nc(COCC2CC2)c2c1CN(CC1CC1)CC2.O=C(O)C(F)(F)F.O=C(O)C(F)(F)F
Percent Effect (30.3 µM, […]): -59.62%

O=C(NCc1ccc2c(c1)CCCO2)c1ccccc1C1CCNC1 (stereo unspecified)
Percent Effect (30 µM, 30.03 µM): -18.86%

O=C(NCc1ccc2c(c1)OCO2)c1ccccc1C1CCNC1 (stereo unspecified)
Percent Effect (30 µM, 30.03 µM): 75.73%

CC(C)Cc1cc(CNC(=O)c2ccccc2C2CCNC2)no1 (stereo unspecified)
Percent Effect (30 µM, 30.03 µM): -25.71%

CSc1cccc(CN(C)C(=O)c2ccc(C3CCCNC3)cc2)c1 (stereo unspecified)
Percent Effect (30 µM, 30.03 µM): 45.3%

CN(Cc1ccc2c(c1)OCO2)C(=O)c1ccc(=O)n(C)c1
Percent Effect (30.3 µM, […]): -33.31%

CN(Cc1ccc2c(c1)OCO2)C(=O)c1ccc(C2CCCNC2)cc1 (stereo unspecified)
Percent Effect (30 µM, 30.03 µM): 78.75%

CC(C)OCCCN(Cc1ccncc1)Cc1cccc(F)c1F.Cl
Percent Effect (30.3 µM, […]): -30.88%

N#Cc1ccc(S(=O)(=O)NC(=O)c2csc(-c3ccco3)n2)cc1
Percent Effect (30.3 µM, […]): 2.361%

CCc1ccc(CN2C[C@@H](C)C3(CCN(CC(=O)N(C)C)C3=O)C2)o1.O=C(O)C(F)(F)F (stereo partly specified)
Percent Effect (30.3 µM, […]): 4.737%

CC(=O)N1N=C(c2cccs2)OC1C(=O)NCc1ccc(C)o1 (stereo unspecified)
Percent Effect (30.3 µM, […]): 9.707%
Percent Effect (10 mM, 10 mM as filed; unlikely as a test dose): -41.55%

COc1ccc(CCC(=O)NCCN2CCC(c3cccs3)CC2)cc1
Percent Effect (30 µM, 30.03 µM): 100%

O=C(NCCc1ccccc1)NCCN1CCC(c2cccs2)CC1
Percent Effect (30 µM, 30.03 µM): 47.79%

CC(=O)NCCN1CCC(c2cccs2)CC1
Percent Effect (30 µM, 30.03 µM): -43.56%

CC1CCCN(Cc2ccnc(-c3cccnc3)n2)C1.O=C(O)CC(O)(CC(=O)O)C(=O)O (stereo unspecified)
Percent Effect (30.3 µM, […]): 9.831%

CS(=O)(=O)NCCC(=O)Nc1cnn(-c2ccccc2Cl)c1
Percent Effect (30.3 µM, […]): -13.82%

O=C(CCCNC(=O)C1CC1)Nc1cnn(-c2ccccc2Cl)c1
Percent Effect (30 µM, 30.03 µM): 60.12%

O=C(CCN1C(=O)CCC1=O)Nc1cnn(-c2ccccc2Cl)c1
Percent Effect (30 µM, 30.03 µM): -41.29%

O=C(O)C(F)(F)F.O=C(O)C(F)(F)F.O=c1ccc2c(n1Cc1ccncc1)CCN(Cc1ccoc1)CC2
Percent Effect (30 µM, 30.03 µM): -36.06%

Cl.c1nc(CCC2CCCCN2)cc(N2CCCC2)n1 (stereo unspecified)
Percent Effect (30.3 µM, […]): -10.52%

CC(C)N1CCC(N2CCC(C(=O)N(C)C)CC2)CC1.O=C(O)C(F)(F)F.O=C(O)C(F)(F)F
Percent Effect (30.3 µM, […]): -22.06%

COC(=O)C1CCN(C(=O)c2cc(Br)ccc2-n2cnnn2)CC1
Percent Effect (30 µM, 30.03 µM): -52.11%

NC(=O)N1CCCC(C(=O)N2CCN(c3nsc4ccccc34)CC2)C1 (stereo unspecified)
Percent Effect (30.3 µM, […]): 39.11%

CC(C)N1CCCC(C(=O)N2CCN(c3nsc4ccccc34)CC2)C1 (stereo unspecified)
Percent Effect (30.3 µM, […]): 50.26%

CCN1CC(C(=O)N2CCN(c3nsc4ccccc34)CC2)CCC1=O (stereo unspecified)
Percent Effect (30.3 µM, […]): 18.26%

CN(C)C(=O)c1cnc2n1CCN(Cc1cccnc1)C2.O=C(O)C(F)(F)F.O=C(O)C(F)(F)F
Percent Effect (30.3 µM, […]): -389.6%

O=C(O)C(F)(F)F.O=C(O)C(F)(F)F.O=C(O)C(F)(F)F.c1ccc(CN2CCc3c(COCC4CC4)cncc3C2)nc1
Percent Effect (30.3 µM, […]): -75.06%

CN1C[C@@H](N)C[C@H]1C(=O)N1CCC(CCCc2ccccc2)CC1
Percent Effect (30 µM, 30.03 µM): -31.74%

OC1(CN2CCCCC2)CCN(c2ccc(C(F)(F)F)cn2)C1 (stereo unspecified)
Percent Effect (30.3 µM, […]): 3.051%

N#CC1=C(N)Nn2c(nnc2-c2ccccc2F)S1
Percent Effect (30 µM, 30.03 µM): -51.04%

CCn1cc(CNc2ccc(Br)c(OC)c2)cn1
Percent Effect (30 µM, 30.03 µM): -16.49%

CCn1cc(CNc2ccc3nccnc3c2)cn1
Percent Effect (30 µM, 30.03 µM): 99.73%

CCn1cc(CNc2ccc(F)c(N3CCCS3(=O)=O)c2)cn1
Percent Effect (30 µM, 30.03 µM): -16.14%

Nc1cc(N2CCC(c3cc(Cc4ccccc4)n[nH]3)CC2)ccn1
Percent Effect (30.3 µM, […]): 99.46%

Nc1nc(O)cc(N2CCC(c3cc(Cc4ccccc4)n[nH]3)CC2)n1
Percent Effect (30.3 µM, […]): -102.6%

Nc1nccc(N2CCC(c3cc(Cc4ccccc4)n[nH]3)CC2)n1
Percent Effect (30.3 µM, […]): 36.98%

COc1cccc(OC)c1C(=O)NCC(c1cccn1C)N1CCCC1 (stereo unspecified)
Percent Effect (30.3 µM, […]): 99.38%

COc1cccc(C(=O)NCC(c2cccn2C)N2CCCC2)c1OC (stereo unspecified)
Percent Effect (30.3 µM, […]): -16.52%

COc1ccc(C(=O)NCC(c2cccn2C)N2CCCC2)cc1OC (stereo unspecified)
Percent Effect (30.3 µM, […]): -9.189%

CO[C@@H]1CCN(C(=O)Cc2ccsc2)[C@H]1Cc1cccnc1.O=C(O)C(F)(F)F
Percent Effect (30.3 µM, […]): -12.88%

Cc1cccc(COC[C@H]2CC[C@H]3[C@H](CCN3C(=O)CC3CC3)O2)n1.O=C(O)C(F)(F)F
Percent Effect (30 µM, 30.03 µM): 22.76%

CCOc1ccc(CN[C@@H]2COC[C@H]2c2ccc(F)cc2)cc1.O=C(O)CC(O)(CC(=O)O)C(=O)O
Percent Effect (30.3 µM, […]): -47.65%

COCCN1C[C@H]2CC[C@@H]1CN(C(=O)CCn1cc(Cl)cn1)C2
Percent Effect (30.3 µM, […]): 4.772%

— ChEMBL document CHEMBL3988442, “University of Dundee, Small-Polar-MMV Screening Library” (2021)
